# Source: ChEMBL document CHEMBL5724796, “Tm Shift (DSF) assay results for EUbOPEN Chemogenomics Library” (2024)
# How the values were obtained:
# Conditions in all cases: Compound concentration 20.0 uM
# [1] = target: Tyrosine-protein kinase ABL1 (Homo sapiens) (UniProt P00519)
# [2] = target: Bromodomain-containing protein 4 (Homo sapiens) (UniProt O60885)
# [3] = target: Cyclin-dependent kinase 2 (Homo sapiens) (UniProt P24941)
# [4] = target: Casein kinase I isoform delta (Homo sapiens) (UniProt P48730)
# Chain of Casein kinase I isoform delta (Homo sapiens) (P48730 whole entry, looked up, canonical isoform): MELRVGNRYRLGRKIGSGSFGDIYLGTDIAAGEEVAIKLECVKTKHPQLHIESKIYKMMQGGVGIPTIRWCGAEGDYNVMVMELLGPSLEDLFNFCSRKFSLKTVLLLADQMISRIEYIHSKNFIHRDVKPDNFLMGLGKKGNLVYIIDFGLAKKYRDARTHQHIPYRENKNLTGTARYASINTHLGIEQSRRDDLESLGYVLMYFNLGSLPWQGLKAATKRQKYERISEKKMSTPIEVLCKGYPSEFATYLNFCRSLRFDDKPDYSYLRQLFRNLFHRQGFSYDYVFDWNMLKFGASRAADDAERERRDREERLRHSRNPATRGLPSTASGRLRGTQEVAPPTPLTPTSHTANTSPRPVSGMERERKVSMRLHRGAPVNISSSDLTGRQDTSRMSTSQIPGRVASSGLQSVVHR
# [5] = target: Glycogen synthase kinase-3 beta (Homo sapiens) (UniProt P49841)
# Chain of Glycogen synthase kinase-3 beta (Homo sapiens) (P49841 whole entry, looked up): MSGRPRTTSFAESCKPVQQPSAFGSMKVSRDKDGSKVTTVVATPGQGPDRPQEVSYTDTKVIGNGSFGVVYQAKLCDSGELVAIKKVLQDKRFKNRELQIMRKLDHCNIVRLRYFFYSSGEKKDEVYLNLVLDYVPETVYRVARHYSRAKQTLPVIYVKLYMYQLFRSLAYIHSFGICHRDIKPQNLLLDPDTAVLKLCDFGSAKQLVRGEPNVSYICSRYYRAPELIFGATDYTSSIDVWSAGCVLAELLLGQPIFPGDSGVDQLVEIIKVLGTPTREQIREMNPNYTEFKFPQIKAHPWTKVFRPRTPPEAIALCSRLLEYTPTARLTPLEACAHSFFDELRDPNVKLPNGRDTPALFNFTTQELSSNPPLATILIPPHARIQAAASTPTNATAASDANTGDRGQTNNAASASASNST
# [6] = target: Mitogen-activated protein kinase 1 (Homo sapiens) (UniProt P28482)
# Chain of Mitogen-activated protein kinase 1 (Homo sapiens) (P28482 whole entry): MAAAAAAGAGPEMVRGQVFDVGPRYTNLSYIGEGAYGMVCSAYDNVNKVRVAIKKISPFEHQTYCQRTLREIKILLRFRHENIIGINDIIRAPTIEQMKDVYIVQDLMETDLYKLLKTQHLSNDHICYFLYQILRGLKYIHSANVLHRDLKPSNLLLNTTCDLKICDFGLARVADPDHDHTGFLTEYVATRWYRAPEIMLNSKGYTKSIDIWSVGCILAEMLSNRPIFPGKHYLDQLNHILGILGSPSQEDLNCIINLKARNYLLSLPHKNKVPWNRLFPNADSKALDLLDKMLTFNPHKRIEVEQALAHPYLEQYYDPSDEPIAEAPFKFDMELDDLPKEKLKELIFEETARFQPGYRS
# [7] = target: T1, Aurora kinase A (Homo sapiens) (UniProt O14965)
# T1 sequence (whole entry): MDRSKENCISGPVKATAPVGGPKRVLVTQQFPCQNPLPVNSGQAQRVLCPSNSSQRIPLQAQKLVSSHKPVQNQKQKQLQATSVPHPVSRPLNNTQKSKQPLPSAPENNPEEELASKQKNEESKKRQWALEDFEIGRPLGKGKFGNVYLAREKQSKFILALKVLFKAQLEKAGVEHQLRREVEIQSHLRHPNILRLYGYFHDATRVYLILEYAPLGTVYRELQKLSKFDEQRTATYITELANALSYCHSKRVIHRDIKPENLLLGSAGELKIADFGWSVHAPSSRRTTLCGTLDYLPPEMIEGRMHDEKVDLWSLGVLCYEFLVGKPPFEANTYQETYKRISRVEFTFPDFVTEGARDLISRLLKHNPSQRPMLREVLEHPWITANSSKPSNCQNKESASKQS
# [8] = target: T2, Transcription intermediary factor 1-alpha (Homo sapiens) (UniProt O15164)
# T2 sequence (whole entry): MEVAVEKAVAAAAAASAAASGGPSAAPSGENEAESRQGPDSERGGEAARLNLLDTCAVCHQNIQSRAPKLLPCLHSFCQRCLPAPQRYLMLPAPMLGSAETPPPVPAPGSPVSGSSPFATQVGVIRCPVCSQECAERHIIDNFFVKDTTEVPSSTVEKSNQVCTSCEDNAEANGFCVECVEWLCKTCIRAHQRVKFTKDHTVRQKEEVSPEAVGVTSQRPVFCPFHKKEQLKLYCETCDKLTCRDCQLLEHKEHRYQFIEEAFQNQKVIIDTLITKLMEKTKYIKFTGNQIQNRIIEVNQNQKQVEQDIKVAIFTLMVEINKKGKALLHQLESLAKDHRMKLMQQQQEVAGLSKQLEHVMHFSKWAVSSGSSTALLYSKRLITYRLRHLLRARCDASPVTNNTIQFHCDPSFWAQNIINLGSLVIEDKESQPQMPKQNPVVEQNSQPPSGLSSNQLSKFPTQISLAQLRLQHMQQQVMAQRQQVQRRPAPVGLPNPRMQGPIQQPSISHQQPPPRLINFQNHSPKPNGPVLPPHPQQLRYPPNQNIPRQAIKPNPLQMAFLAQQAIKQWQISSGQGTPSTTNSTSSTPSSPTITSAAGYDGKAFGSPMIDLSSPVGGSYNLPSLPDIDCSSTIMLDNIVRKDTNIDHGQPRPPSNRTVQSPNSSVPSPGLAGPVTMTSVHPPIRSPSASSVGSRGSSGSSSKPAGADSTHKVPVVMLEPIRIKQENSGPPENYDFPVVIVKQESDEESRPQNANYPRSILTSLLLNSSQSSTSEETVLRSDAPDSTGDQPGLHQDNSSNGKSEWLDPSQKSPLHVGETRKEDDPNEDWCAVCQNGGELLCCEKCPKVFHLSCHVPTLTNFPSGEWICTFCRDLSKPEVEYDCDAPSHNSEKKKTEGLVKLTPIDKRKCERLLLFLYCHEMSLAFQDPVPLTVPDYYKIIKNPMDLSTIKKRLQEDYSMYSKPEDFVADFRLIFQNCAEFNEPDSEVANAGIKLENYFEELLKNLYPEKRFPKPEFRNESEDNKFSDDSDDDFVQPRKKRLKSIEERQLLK
# Chain of Tyrosine-protein kinase ABL1 (Homo sapiens) (P00519 whole entry): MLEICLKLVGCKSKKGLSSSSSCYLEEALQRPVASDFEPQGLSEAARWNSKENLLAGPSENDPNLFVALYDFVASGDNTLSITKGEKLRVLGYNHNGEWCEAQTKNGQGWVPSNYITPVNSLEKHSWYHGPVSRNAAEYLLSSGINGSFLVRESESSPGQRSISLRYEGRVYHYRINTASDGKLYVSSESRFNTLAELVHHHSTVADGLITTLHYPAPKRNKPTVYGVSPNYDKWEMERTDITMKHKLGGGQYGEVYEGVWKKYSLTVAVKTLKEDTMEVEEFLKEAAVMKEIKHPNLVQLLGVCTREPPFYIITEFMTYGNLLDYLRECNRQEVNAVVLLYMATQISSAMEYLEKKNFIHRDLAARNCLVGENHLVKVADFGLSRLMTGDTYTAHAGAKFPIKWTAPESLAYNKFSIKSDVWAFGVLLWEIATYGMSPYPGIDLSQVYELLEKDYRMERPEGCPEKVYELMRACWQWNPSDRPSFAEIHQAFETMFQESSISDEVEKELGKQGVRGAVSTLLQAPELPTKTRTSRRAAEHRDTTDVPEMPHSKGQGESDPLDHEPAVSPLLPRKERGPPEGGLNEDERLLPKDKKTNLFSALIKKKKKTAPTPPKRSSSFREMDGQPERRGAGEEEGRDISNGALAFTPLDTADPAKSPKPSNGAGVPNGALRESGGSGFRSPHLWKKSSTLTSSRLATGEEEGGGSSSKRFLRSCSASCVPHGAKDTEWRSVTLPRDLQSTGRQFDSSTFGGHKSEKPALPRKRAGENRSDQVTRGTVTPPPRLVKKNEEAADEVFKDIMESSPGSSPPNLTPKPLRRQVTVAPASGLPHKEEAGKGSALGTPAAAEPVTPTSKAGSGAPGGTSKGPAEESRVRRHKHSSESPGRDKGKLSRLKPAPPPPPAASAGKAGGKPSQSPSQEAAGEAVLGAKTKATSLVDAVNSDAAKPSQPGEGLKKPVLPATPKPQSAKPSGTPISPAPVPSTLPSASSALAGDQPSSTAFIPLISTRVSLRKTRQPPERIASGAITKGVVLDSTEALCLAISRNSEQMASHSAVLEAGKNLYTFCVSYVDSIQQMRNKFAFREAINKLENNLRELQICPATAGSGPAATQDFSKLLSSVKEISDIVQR
SMILES,ΔTm [1],ΔTm [2],ΔTm [3],ΔTm [4],ΔTm [5],ΔTm [6],ΔTm [7],ΔTm [8]
CCN1C(C)(C)CC(Oc2ccc(C(=O)Nc3ccc(NC(=O)Nc4cc(C(C)(C)C)on4)cc3)nc2)CC1(C)C,1.14 °C,-1.48 °C,0.38 °C,0.21 °C,0.25 °C,-3.48 °C,0.68 °C,-0.32 °C
CC(C)N(C[C@H]1O[C@@H](n2cnc3c(N)ncnc32)[C@H](O)[C@@H]1O)[C@H]1C[C@@H](CCc2nc3cc(C(C)(C)C)ccc3[nH]2)C1,0.52 °C,-1.59 °C,0.63 °C,0.57 °C,-0.47 °C,-0.02 °C,0.32 °C,-0.97 °C
C/C=C1\NC(=O)[C@H]2CSSCC/C=C/[C@H](CC(=O)N[C@H](C(C)C)C(=O)N2)OC(=O)[C@H](C(C)C)NC1=O,-1.22 °C,-2.72 °C,-0.96 °C,-0.77 °C,-0.05 °C,-6.13 °C,-0.48 °C,0.22 °C
COc1ccc(OC)c(-c2nnc3n2N=C(c2ccc(OC)c(OC)c2)CS3)c1,0.21 °C,2.23 °C,-0.04 °C,-0.07 °C,-1.12 °C,0.55 °C,-1.28 °C,1.86 °C
CN(CCC(Oc1ccc(-c2ccccc2)cc1)c1ccc(F)cc1)CC(=O)O (stereo unspecified),0.52 °C,2.4 °C,1.59 °C,-0.12 °C,-0.74 °C,0.42 °C,-1.88 °C,-0.18 °C
O=C(CCCCCCNC(=O)c1cnc(N(c2ccccc2)c2ccccc2)nc1)NO,0.66 °C,-2.07 °C,0.61 °C,0.12 °C,-0.11 °C,-0.28 °C,-0.51 °C,-0.68 °C
Cc1cc(S(C)(=O)=O)c(S(C)(=O)=O)cc1C(=O)NC(=N)N,0.73 °C,-0.31 °C,0.23 °C,-0.54 °C,0.15 °C,0.12 °C,-1.63 °C,0.34 °C
C[C@H](Nc1cc(Cl)nc2c1cnn2[C@@H]1O[C@H](COP(=O)(O)CP(=O)(O)O)[C@@H](O)[C@H]1O)c1ccccc1F,1.24 °C,-1.43 °C,-0.1 °C,0.27 °C,1 °C,-0.38 °C,1.74 °C,-0.82 °C
OC[C@H]1O[C@@H](c2ccc(F)c(Cc3cc4ccccc4s3)c2)[C@H](O)[C@@H](O)[C@@H]1O,0.51 °C,-3.4 °C,0.04 °C,-0.29 °C,-0.62 °C,0.05 °C,-1.82 °C,-0.42 °C
COc1ccc(-c2ccc(-c3cn(C(=O)N4CCCCC4c4ccccc4)nn3)cc2)cc1 (stereo unspecified),0.38 °C,-2.64 °C,0.04 °C,-0.53 °C,-1.61 °C,-0.45 °C,-1.09 °C,-0.5 °C
CC(C)[C@@H]1C(=O)N(S(C)(=O)=O)[C@@H]2CCN(C(=O)/C=C/CN3CCCCC3)[C@H]21,0.18 °C,-2.34 °C,0.22 °C,0.11 °C,-1.7 °C,0.03 °C,-0.54 °C,-1.12 °C
C[C@H](NC(=O)[C@H](Cc1ccccc1)NC(=O)OCc1ccccc1)C(=O)CF,0.31 °C,-2.33 °C,0.15 °C,0.19 °C,-0.61 °C,-0.19 °C,-0.86 °C,-1.01 °C
CCc1c(-c2ccccc2)c(-c2ccccc2)nn1-c1ccccc1-c1cccc(OCC(=O)O)c1,-0.2 °C,-8.88 °C,-1.12 °C,-2.01 °C,0 °C,-0.5 °C,-3.9 °C,-3.28 °C
O=C(NCC1CCOCC1)c1n[nH]cc1NC(=O)c1c(F)cccc1F,0.15 °C,-2 °C,3.53 °C,1.77 °C,14.4 °C,0.1 °C,1.73 °C,-0.72 °C
CN(CC[C@@H](Oc1ccc(-c2ccccc2)cc1)c1ccc(F)cc1)CC(=O)O,0.28 °C,-0.22 °C,-0.22 °C,0.15 °C,-0.98 °C,0.32 °C,-1.2 °C,2.77 °C
CC(=O)Nc1ccc(-c2cc(-c3ccccc3)nc3cc(C(=O)NCCCn4ccnc4)nn23)cc1,0.52 °C,1.46 °C,-0.15 °C,1.15 °C,-0.59 °C,0.9 °C,-0.25 °C,-2.15 °C
O=C1Nc2ccccc2C2(CCN(CC(Cc3ccccc3)Nc3nc4ccc(F)cc4s3)CC2)N1 (stereo unspecified),0.77 °C,-4.21 °C,-0.52 °C,-0.49 °C,-1.4 °C,-0.14 °C,-2.22 °C,0.18 °C
CCNC(=O)c1cc2c(-c3cc(C(C)(C)O)ccc3Oc3c(C)cc(F)cc3C)cn(C)c(=O)c2[nH]1,0.23 °C,11.1 °C,0.42 °C,-0.31 °C,-0.33 °C,1.43 °C,-2.76 °C,0.91 °C
O=C(CCCCCCC(=O)Nc1ccc([C@H]2O[C@@H](CSc3nc(-c4ccccc4)c(-c4ccccc4)o3)C[C@@H](c3ccc(CO)cc3)O2)cc1)NO,-3.66 °C,-1.65 °C,-1.26 °C,0 °C,2.86 °C,-12.5 °C,2.82 °C,3.56 °C
O=C(NC[C@H](O)CN1CCc2ccccc2C1)c1cc(NC2COC2)ncn1,0.58 °C,-1.3 °C,0.75 °C,0.5 °C,-0.25 °C,0.04 °C,-0.01 °C,-0.84 °C
CS(=O)(=O)c1ccc(-c2nnc(C=Cc3nnc(-c4ccc(C#N)cc4)o3)n2-c2ccccc2Cl)nc1,0.4 °C,-3.09 °C,0.99 °C,-0.25 °C,-0.77 °C,-0.27 °C,-1.63 °C,0.34 °C
O=C(NCC1(c2nc(-c3ccccc3)cs2)CCOCC1)c1cccc(-c2noc(C(F)(F)F)n2)c1,0 °C,-2.25 °C,0.39 °C,0.15 °C,-0.34 °C,-4.88 °C,-0.64 °C,-1.09 °C
